# Results filed as inconclusive are left out. The source made the active and inactive calls. Rule for the calls: active = hit-call score of the fitted dose curve at least 0.9, where 1 is the maximum; inconclusive = response in the unintended direction; inactive = score below 0.9.
# Biological target: Retinoic acid receptor alpha (Homo sapiens) (UniProt P10276)
# Experiment: NVS_NR_hRARa_Agonist: NovaScreen (NVS) Nuclear Receptor Binding Assay for human Retinoic Acid Alpha Receptor Agonism (RAR) (AID 2283361)
# Procedure, shortened: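 Cell-free TR-FRET binding read-out with extracted human RARα protein, read 2 h after compound addition. Gain of signal scored against DMSO baseline. Primary screen at a single 25 uM in duplicate; actives then retested in concentration series.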
# Chain of Retinoic acid receptor alpha (Homo sapiens) (P10276 whole entry, looked up): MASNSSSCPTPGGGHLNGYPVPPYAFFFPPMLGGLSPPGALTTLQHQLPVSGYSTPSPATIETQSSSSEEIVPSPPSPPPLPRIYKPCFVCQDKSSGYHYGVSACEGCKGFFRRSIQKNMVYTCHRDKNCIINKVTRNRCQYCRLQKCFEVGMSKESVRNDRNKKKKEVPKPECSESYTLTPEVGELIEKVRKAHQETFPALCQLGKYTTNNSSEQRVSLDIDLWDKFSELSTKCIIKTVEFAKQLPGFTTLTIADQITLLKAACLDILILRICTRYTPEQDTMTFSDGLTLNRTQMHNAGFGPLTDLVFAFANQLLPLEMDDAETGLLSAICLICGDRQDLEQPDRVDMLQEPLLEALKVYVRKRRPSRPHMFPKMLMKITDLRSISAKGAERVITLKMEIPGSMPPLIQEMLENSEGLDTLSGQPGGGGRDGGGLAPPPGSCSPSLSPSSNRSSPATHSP
row,Compound,AC50
1,CCCCCCCC[N+](C)(CCCCCCCC)CCCCCCCC,4.37 µM (active)
2,CN(C)c1ccc(C(=N)c2ccc(N(C)C)cc2)cc1,14.1 µM (active)
3,O=S(=O)(O)c1ccccc1C=Cc1ccc(-c2ccc(C=Cc3ccccc3S(=O)(=O)O)cc2)cc1,12.1 µM (active)

# Biological target: human Thyroid Receptor Alpha (TRa), THRA (gene 7067) (UniProt P10827)
# Experiment: NVS_NR_hTRa_Antagonist: NovaScreen (NVS) Nuclear Receptor Binding Assay for human Thyroid Receptor Alpha Antagonism (TRa) (AID 2283362);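 note: activity is loss of signal relative to DMSO baseline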
# Procedure, shortened: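 Cell-free binding assay on extracted receptor protein, read 1 h after chemical dosing by AlphaLISA chemiluminescence; loss of signal relative to DMSO baseline marks antagonism. Primary screen ran in duplicate at 25 uM, with concentration series for actives.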
# Chain of human Thyroid Receptor Alpha (TRa), THRA (gene 7067) (P10827 whole entry, looked up): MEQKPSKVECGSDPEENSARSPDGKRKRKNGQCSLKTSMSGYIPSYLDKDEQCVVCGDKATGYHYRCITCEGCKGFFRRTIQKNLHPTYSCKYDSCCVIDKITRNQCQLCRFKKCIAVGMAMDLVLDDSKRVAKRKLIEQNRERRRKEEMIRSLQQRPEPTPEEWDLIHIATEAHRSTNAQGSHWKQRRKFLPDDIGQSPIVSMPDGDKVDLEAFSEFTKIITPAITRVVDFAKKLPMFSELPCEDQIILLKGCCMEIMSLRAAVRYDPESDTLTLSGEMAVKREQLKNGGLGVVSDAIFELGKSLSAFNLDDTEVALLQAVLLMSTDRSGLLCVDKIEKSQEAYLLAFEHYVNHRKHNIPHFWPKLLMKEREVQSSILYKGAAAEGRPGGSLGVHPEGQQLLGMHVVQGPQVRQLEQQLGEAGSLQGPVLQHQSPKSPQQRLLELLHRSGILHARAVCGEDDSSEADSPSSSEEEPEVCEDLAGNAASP
Compound,outcome,AC50
CC/C=C\C/C=C\C/C=C\CCCCCCCC(=O)O,inactive,
O=S1(=O)OC(c2ccc(O)cc2)(c2ccc(O)cc2)c2ccccc21,,11 µM (active)
Cc1ccc(N/N=c2\c(=O)cc/c(=N/Nc3ccc(S(=O)(=O)O)cc3)c2=O)c(C)c1,,18.6 µM (active)

# Biological target: Glucocorticoid receptor (Homo sapiens) (UniProt P04150)
# Experiment: NVS_NR_hGR: NovaScreen (NVS) Nuclear Receptor Binding Assay for human Glucocorticoid Receptor (GR) (AID 2283363);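 for AC50: activity is loss of specific radioligand binding signal relative to DMSO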
# Procedure, shortened: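 Cell-free radioligand binding with extracted receptor protein, read by filter-based scintillation counting 16 hours after dosing. Loss of specific signal versus DMSO baseline was scored. Primary screen ran in duplicate at 25 uM; actives were followed up in concentration series.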
# Chain of Glucocorticoid receptor (Homo sapiens) (P04150 whole entry, looked up): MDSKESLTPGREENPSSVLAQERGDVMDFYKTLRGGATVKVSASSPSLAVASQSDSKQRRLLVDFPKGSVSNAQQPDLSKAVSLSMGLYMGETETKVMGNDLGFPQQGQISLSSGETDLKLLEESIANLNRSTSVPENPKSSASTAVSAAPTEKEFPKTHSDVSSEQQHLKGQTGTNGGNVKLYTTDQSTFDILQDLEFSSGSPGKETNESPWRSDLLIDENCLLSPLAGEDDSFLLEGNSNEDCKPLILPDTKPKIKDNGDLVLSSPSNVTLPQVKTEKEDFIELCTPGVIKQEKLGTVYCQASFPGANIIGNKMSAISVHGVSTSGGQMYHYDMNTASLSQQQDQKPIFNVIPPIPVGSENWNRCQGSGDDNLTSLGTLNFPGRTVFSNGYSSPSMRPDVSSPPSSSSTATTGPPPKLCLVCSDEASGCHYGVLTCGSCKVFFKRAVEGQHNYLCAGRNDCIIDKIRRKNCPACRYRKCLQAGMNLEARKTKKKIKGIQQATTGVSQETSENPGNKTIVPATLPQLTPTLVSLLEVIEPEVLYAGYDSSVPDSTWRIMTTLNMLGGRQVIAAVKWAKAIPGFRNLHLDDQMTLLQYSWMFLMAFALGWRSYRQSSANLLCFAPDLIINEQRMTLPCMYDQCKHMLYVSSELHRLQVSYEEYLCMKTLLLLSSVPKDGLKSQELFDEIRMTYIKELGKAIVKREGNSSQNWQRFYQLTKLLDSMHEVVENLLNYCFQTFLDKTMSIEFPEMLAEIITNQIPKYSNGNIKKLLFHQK
Compound,outcome,AC50
O=C1CCCC1,inactive,
CCCCCCCCCCCCCOP(=O)(O)O,,10.4 µM (active)
CCCCCCCCCCCCCCCC[N+](C)(C)CC,,2.81 µM (active)
CCCCCCCC[N+](C)(CCCCCCCC)CCCCCCCC,inactive,
CC(C)c1ccc2c(C(C)C)cc(C(C)C)c(S(=O)(=O)O)c2c1,,10.9 µM (active)
CCN(CCC#N)c1ccc(N=Nc2c(Cl)cc([N+](=O)[O-])cc2Cl)cc1,,25 µM (active)
c1ccc2c(c1)ccc1cc3c(ccc4ccccc43)cc12,inactive,
O=S(=O)(O)c1ccccc1C=Cc1ccc(-c2ccc(C=Cc3ccccc3S(=O)(=O)O)cc2)cc1,,3.61 µM (active)
Oc1ccc(Cl)cc1Cc1cc(Cl)ccc1O,,2.65 µM (active)
C#CC1(O)CC[C@H]2[C@@H]3CCC4=CCCC[C@@H]4[C@H]3CC[C@@]21C (some centres not stated),,5.07 µM (active)
O=C(Nc1ccccc1SSc1ccccc1NC(=O)c1ccccc1)c1ccccc1,,11.3 µM (active)

# From PubChem BioAssay (EPA / NIEHS)
